# How the values were obtained:
# Conditions in all cases: concentration: 1 μM, replicates: in singlicate; n = 1
# FGFR1 = tested on: FGFR1
# FGFR2 = tested on: FGFR2
# FGFR3 = tested on: FGFR3
# FGFR4 = tested on: FGFR4
# FGR = tested on: FGR
# FLT1 = tested on: FLT1
# FLT3-autoinhibited = tested on: FLT3-autoinhibited
# FLT3 = tested on: FLT3
# FLT4 = tested on: FLT4
# FRK = tested on: FRK
# 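Note: KINOMEscan kinase panel screen.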
SMILES,%Inh (FGFR1) [%],%Inh (FGFR2) [%],%Inh (FGFR3) [%],%Inh (FGFR4) [%],%Inh (FGR) [%],%Inh (FLT1) [%],%Inh (FLT3-autoinhibited) [%],%Inh (FLT3) [%],%Inh (FLT4) [%],%Inh (FRK) [%]
Cc1cccc(Nc2nc(N[C@H]3CCCC[C@H]3N)ncc2C(N)=O)c1.Cl [GSK986310],24,4,3,15,56,43,1,23,24,19
COc1cccc(NC(=O)NCCNc2ccnc(Nc3ccc(F)cc3)n2)c1 [GSK1379879],0,53,2,9,22,15,0,0,0,11
Cc1ccccc1CC(=O)N1CCc2cc(-c3cn(C)c4ncnc(N)c34)ccc21 [GSK2603346],0,14,8,0,22,59,0,51,29,2
COc1cccc(C2=C(Nc3cccc(O)c3)C(=O)NC2=O)c1 [SB-390771],0,29,28,19,33,22,0,3,20,11
Cc1nn2c(=O)cc(N3CCO[C@H](C)C3)nc2n1Cc1cccc(Cl)c1Cl [GSK2373693],6,12,12,63,6,33,13,0,18,5
O=C(Nc1n[nH]c2nc(-c3cccc(O)c3)ccc12)C1CC1 [SB-711805],18,0,0,0,9,10,21,13,0,0
CSc1ccc(NC2=C(c3ccc(Cl)cc3)C(=O)NC2=O)cc1 [SB-317658],0,9,6,0,29,5,5,1,3,0
Cc1ccc(NC(=O)c2ccc(Cl)c(Cl)c2)cc1-c1ccc(C(=O)Nc2ccncc2)cc1 [GSK1398460],0,0,14,6,26,70,14,5,57,82
CN(C)CCOc1ccc(-c2cc(-c3ccc(Cl)c(O)c3)c(-c3ccncc3)[nH]2)cc1.Cl.Cl [SB-684387],0,1,30,15,73,0,17,0,1,82
O=C(O)C(F)(F)F.O=c1[nH]ccc2nc(N[C@@H]3CCNC3)nc(Nc3ccc4c(c3)S(=O)(=O)CC4)c12 [GSK2181306],4,33,21,0,45,32,79,61,42,26
O=C1NC(=O)C(c2ccccc2Cl)=C1Nc1cccc(Cl)c1 [SB-342409],0,4,16,94.1,22,11,0,0,0,15
O=C(Nc1n[nH]c2cc(-c3cccs3)ccc12)C1CC1 [SB-731284],18,0,0,0,0,0,65,59,18,0
COc1ccc(C2=C(Nc3cccc(O)c3)C(=O)NC2=O)cc1 [SB-390766],0,0,0,27,0,5,0,0,35,11
CCNc1nccc(-c2c(-c3ccc(F)cc3)ncn2C2CCN(C)CC2)n1,0,6,0,0,0,18,0,24,6,0
Cc1ccc(NC(=O)c2ccnc(N3CCCCC3)c2)cc1-c1ccc(C(=O)NCC2CC2)cc1 [GW775610],4,10,2,0,0,36,6,72,0,32
CN(c1ccc(NC(=O)N2CCN(CCCN3CCOCC3)CC2)cc1)c1ccnc(Nc2ccc(CS(C)(=O)=O)cc2)n1.Cl [GW830899],0,9,8,5,35,73,75,92.7,38,32

# From publication PMC5540273 (PLoS ONE, 2017)
